From PubChem BioAssay AID588342 (National Center for Advancing Translational Sciences (NCATS), 2011)
Among all 360,000 compounds or so, about 25,000 (6.9%) were called active. A call without a number means that no potency is given here. Not shown: some 9% with an inconclusive outcome. The call rests on the fitted dose curve; in most records, active means well fitted inhibition curve with a large enough effect; inconclusive means small, poorly fitted or top-dose-only effect; inactive means flat fitted curve, though single readings scatter. The full list was thinned out, with actives kept by preference.

Each compound was assayed against Luciferin 4-monooxygenase (Photinus pyralis) (UniProt P08659) (assay: qHTS profiling assay for firefly luciferase inhibitor/activator using purifed enzyme and Km concentrations of substrates (counterscreen for miR-21 project)). Details: purified FLuc, luminescence inhibition; series mostly up to 57.5 µM.
Sequence of Luciferin 4-monooxygenase (Photinus pyralis) (P08659 whole entry, looked up): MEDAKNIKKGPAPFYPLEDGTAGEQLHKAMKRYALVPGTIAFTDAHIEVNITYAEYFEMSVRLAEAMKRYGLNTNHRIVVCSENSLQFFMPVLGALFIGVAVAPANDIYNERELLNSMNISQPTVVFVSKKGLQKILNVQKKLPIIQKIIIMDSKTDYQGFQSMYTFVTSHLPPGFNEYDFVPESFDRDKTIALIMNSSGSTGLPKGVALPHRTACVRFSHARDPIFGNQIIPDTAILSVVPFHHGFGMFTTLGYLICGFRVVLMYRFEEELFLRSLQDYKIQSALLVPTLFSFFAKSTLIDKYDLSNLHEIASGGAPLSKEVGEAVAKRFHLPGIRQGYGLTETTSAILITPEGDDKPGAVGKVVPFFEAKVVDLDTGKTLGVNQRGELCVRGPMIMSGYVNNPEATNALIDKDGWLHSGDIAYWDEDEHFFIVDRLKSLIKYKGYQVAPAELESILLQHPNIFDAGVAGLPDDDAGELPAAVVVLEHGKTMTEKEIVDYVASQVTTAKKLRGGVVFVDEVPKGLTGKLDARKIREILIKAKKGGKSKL
Outline: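 Purified P. pyralis luciferase (10nM final) with 10uM D-luciferin and 10uM ATP (Km levels) in 50mM Tris acetate pH 7.5, 10mM Mg acetate, 0.01% Tween-20, 0.05% BSA; qHTS 6-point titration, ~60 µM downward; luminescence read.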
Further: nearly all actives have a fitted effect of over 55% in size.
Potency means the concentration at half of the fitted maximal effect.

SMILES	Potency
Cc1cccc(NC(=O)C2CC(=O)OC23CCCC3)c1 (configuration not stated)	inactive
COc1ccccc1C(=O)NC(=O)COC(=O)C1CC1	9.53 µM (active)
COc1cc2c(cc1OC)CN(C(C)C(=O)Nc1cccc(S(=O)(=O)N3CCOCC3)c1)CC2 (configuration not stated)	inactive
Cc1ccc(CNS(=O)(=O)c2ccc(-c3cc(C(F)(F)F)on3)s2)cc1	inactive
O=c1c2ccccc2ccc2ccc(P(=O)(O)O)cc12	inactive
COC(=O)C(NS(=O)(=O)c1ccc(F)cc1)c1ccccc1 (configuration not stated)	inactive
CCOC(=O)N1CCN(Cc2nc3cc(NC(C)=O)ccc3n2C)CC1	inactive
Cc1nc2ccccc2nc1N/N=C/c1ccc(O)cc1O	12 µM (active)
COC(=O)C1=C(C(=O)c2ccc(C)cc2)C(c2ccccc2)n2nnnc2N1 (configuration not stated)	inactive
Cc1ccc2c(c1)C1CN(C)CCC1N2S(=O)(=O)c1cccc(F)c1 (configuration not stated)	inactive
CCOc1cc(/C=C(\C#N)C(=O)Nc2ccccc2C)ccc1OCc1cc(=O)n2nc(CC)sc2n1	inactive
Cc1ccc(NC(=O)CSc2nc3c([nH]c4ccccc43)c(=O)n2-c2ccccc2)cc1Cl	inactive
O=C(NCc1ccccc1)c1ccc2c(c1)nc1n2CCCCC1	19 µM (active)
COc1cc(C(=O)NCC(c2ccc(Cl)cc2)N2CCOCC2)cc(OC)c1OC (configuration not stated)	inactive
COc1ccc2c(c1)CCc1c(C(=O)Nc3c(C)n(C)n(-c4ccccc4)c3=O)noc1-2	23.9 µM (active)
CCCSc1ncc(Cl)c(C(=O)Nc2sc3c(c2C(=O)NCCOC)CCCC3)n1	inactive
CN(C)c1cc(N)c2ccccc2n1 (tested in a mixture with another compound)	inactive
COc1cccc(CNC(=O)CSc2c3c(nc4cc(Cl)ccc24)CCCC3)c1	inactive
O=C(OCc1ccc([N+](=O)[O-])cc1)c1ccccn1	inactive
CC(=O)N/C(=C\c1ccc(F)cc1)C(=O)NC(Cc1ccccc1)C(=O)O (configuration not stated)	inactive
Cc1cc(NC(=O)c2cccc(N3C(=O)CCC3=O)c2)no1	inactive
CCOc1ccc(NC(=O)Cn2cc(C(=O)c3ccc(C)cc3)c(=O)c3cc4c(cc32)OCCO4)cc1	inactive
COc1ccc(Cn2c(C(=O)O)c(CNCc3cccc(OC)c3)c3ccc(C)cc32)cc1	inactive

SMILES	Potency
CNC(=O)c1nnc(Cc2ccc(Cl)cc2)o1	inactive
O=C(N/N=C/c1ccco1)c1csc2c1CCCC2	15.1 µM (active)
COc1ccccc1NC(=O)c1oc2ccccc2c1NC(=O)COc1ccccc1OC	inactive
O=C(NCC#CCSc1nnc(-c2cccc3ccccc23)o1)c1cccs1	inactive
CC(C)CNC(=O)/C=C/C(=O)O	inactive
Cc1ccc(CNC(=O)c2c(O)nc3c(C)cccn3c2=O)cc1	inactive
CS(=O)(=O)N1CCN(C(=O)Cc2ccccc2)CC1	inactive
COc1ccc2nc(/N=C(\N)NC(=O)Nc3ccccc3)nc(C)c2c1	26.9 µM (active)
CC(C(=O)NC1CCCC1)N1CCN(S(=O)(=O)c2ccccc2Cl)CC1 (configuration not stated)	inactive
COc1ccc(/C=C(\C#N)C(=O)OCC(=O)N(C)C2CCS(=O)(=O)C2)cc1 (configuration not stated)	inactive
O=C(NCc1ccncc1)c1cccc(NS(=O)(=O)c2ccc(F)c(F)c2)c1	inactive
CCOc1ccc(C(CCc2ccccc2)NC(=O)c2ccc(OC)c(OC)c2)cc1OCC (configuration not stated)	inactive
O=C(NCCc1ccc(F)cc1)c1n[nH]c2ccccc12	16.9 µM (active)
COc1ccc(NC(=S)NC2CCS(=O)(=O)C2)cc1 (configuration not stated)	inactive
CCCCCCn1cc(C(=O)O)c(=O)c2cc(F)c(N3CCCCC3)cc21	inactive
Cc1cc(C)n(CC(=O)Nc2ccc([N+](=O)[O-])cc2)n1	inactive
CC1CCN(c2nc3ccc(C(=O)N4CCN(c5ccccc5)CC4)cc3s2)CC1	23.9 µM (active)
CCCc1cc(C(=O)N2CCCC(CO)(CCCc3ccccc3)C2)n(C)n1 (configuration not stated)	inactive
CCN(CC(=O)Nc1ccc(OC)cc1)C(=O)c1ccc(=O)n(Cc2ccccc2)n1	inactive
CCN(CC)Cc1cc(C(C)=O)ccc1O	inactive
COc1ccc2ccn(C)c2c1	inactive
Cn1nc(C(C)(C)C)c(NC(=O)c2sccc2Cl)c1C(C)(C)C	inactive
Cn1c(=NC(=O)c2cnccn2)sc2ccccc21	4.78 µM (active)

SMILES	Potency
CCC(C(=O)Nc1cccc(-c2nc3cccnc3s2)c1C)c1ccccc1 (configuration not stated)	inactive
CC(C)c1ccc(NC(=O)Cn2c3ncccc3c(=O)n2-c2ccccc2)cc1	inactive
COc1ccc(OC)c(-c2noc(N3CCN(c4cc(Cl)ccc4C)CC3)n2)c1	inactive
COc1ccc(NC(=O)CN2C(=O)COc3ccc(S(=O)(=O)N4CCOCC4)cc32)cc1	inactive
O=C(COC(=O)CCc1nc2ccccc2c(=O)[nH]1)Nc1ccc(N2CCOCC2)cc1	inactive
Cc1ccc(OC(=O)c2ccccc2C(=O)OCC(F)(F)C(F)F)cc1	inactive
COc1ccccc1-c1nnc(C2CCN(C(=O)c3ccc(Cl)cc3)CC2)o1	inactive
CC(C)Nc1ccc(-n2nc3ccccc3[n+]2[O-])cc1	1.9 µM (active)
O=C(Nc1ccccc1)Nc1nc2ccccc2s1	0.849 µM (active)
O=C(COC(=O)c1ccccn1)NNC(=O)c1ccc([N+](=O)[O-])cc1	inactive
CCOC(=O)c1sc(/N=C/Nc2nc(C)c(C(=O)OCC)s2)nc1C	inactive
O=C(c1c(F)cccc1F)N1CCN(S(=O)(=O)c2ccc3c(c2)OCCO3)CC1	inactive
C=CCNC(=O)c1ccccc1NC(=O)c1ccc(Cl)c(S(=O)(=O)Nc2cccc(C)c2C)c1	inactive
Cc1nnc(SCC(=O)NCCOc2ccc(Cl)cc2)n1-c1ccccc1	inactive
Cc1ccccc1CNC(=O)C1CCCN(S(=O)(=O)N(C)c2ccc(F)cc2)C1 (configuration not stated)	inactive
CCN(CC)CCN1C(=O)C(=O)/C(=C(/O)c2cnn(-c3ccccc3)c2C)C1c1cccs1 (configuration not stated)	21.3 µM (active)
NC(=O)C1CCN(C(=O)c2ccc(-c3ccccc3)cc2)CC1	inactive
CCOc1ccc(/C=N/NC(=O)CSc2ccccn2)cc1O	inactive
O=C(/C=C/c1cccc([N+](=O)[O-])c1)N1CCN(Cc2ccccc2)CC1	inactive
CC(NC(=O)C(=O)N/N=C/c1ccc(Cl)cc1)c1ccccc1 (configuration not stated)	inactive
CCN(Cc1ccccc1)Cc1c(O)ccc2c(=O)c(-c3ccc(Cl)cc3Cl)coc12	inactive
